KKLEB tox = reduces viability of KKLEB cystic fibrosis airway cells | KKLEB CF airway cells viability, ATPlite luminescence, overnight; hits give low values; cells stimulated with P. aeruginosa culture filtrate | activity change (cytotoxicity), % at 5 µM | actives 0.36% (n = 360,000);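 active = corrected activity change at or below -50% at 5 µM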
Shn3 3UTR inh = Schnurri-3 reporter inhibition in Clone20 osteoblasts | Clone20 osteoblast Shn3 3'UTR firefly luciferase, 24 h | inhibition, % at 12.5 µM | actives 0.52% (n = 360,000) | AID 588674;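 active = mean inhibition of at least 75% with every replicate also reaching 75%; inconclusive = mean inhibition at least 75% but some replicate below; inactive = mean inhibition below 75%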
PAX8 inh HTS = PAX8 transcriptional activity inhibition | RMG-I TPO-luciferase reporter, SteadyGlo, 24 h | actives 1.2% (n = 360,000) | AID 652154 | inhibition, % at 12.6 µM;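 active = mean replicate inhibition at least 60% with every replicate also reaching 60%; inconclusive = only one of the two criteria is met; inactive = mean below 60% and not all replicates reaching 60%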;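 also: luciferase light reporting Pax8 driven TPO promoter activity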
CF NFkB inh = cystic fibrosis NF-kB activation inhibition; KKLEB NF-kB-GFP reporter, PAF-induced, GFP fluorescence overnight; inhibition, % at 5 µM; actives 0.86% (n = 360,000); AID 588850;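 active = at least 50% inhibition at 5 µM, scaled per plate between neutral and stimulator controls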;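 also: PAF is a Pseudomonas aeruginosa culture filtrate used as stimulus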
LGR2 inh = blocks bursicon-induced cAMP signaling via Drosophila LGR2; HEK293 LGR2, CRE-luciferase, bursicon-stimulated, 4 h; inhibition, % at 9.99 µM; actives 0.35% (n = 380,000);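 active = drop in luminescence signal, shown as inhibition above about 50% in the replicate tests, limit read from the data, passing the limit was not always enough; inconclusive = probably only some replicates passing the limit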;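 also: agonist challenge used bursicon conditioned medium at about half maximal strength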
EWS-Fli inh = EWS/Fli transcriptional activity inhibition | A673 NR0B1-luciferase reporter, viability-normalised | inhibition, % at 12.6 µM | actives 0.67% (n = 350,000);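 active = mean inhibition of at least 50% after viability correction, with every replicate also passing that limit; inconclusive = mean reaches 50% but only one of two replicates passes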;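 also: firefly luciferase signal divided by Alamar Blue viability fluorescence both relative to DMSO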
CF NFkB conf = confirmation of cystic fibrosis induced NF-kB inhibitors. shares compounds with CF NFkB inh. KKLEB CF airway cells, PAF-induced NF-kB-GFP fluorescence, overnight. inhibition, % at 5 µM. actives 64% (n = 1,300). AID 602472; in the data active = inhibition above about 40%;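 also: stimulus PAF is a Pseudomonas aeruginosa filtrate and not platelet activating factor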
DNA binding = binds DNA displacing acridine orange; shares compounds with EWS-Fli inh; salmon sperm DNA acridine orange fluorescence polarization; AC35, µM (series often up to 68 µM); actives 2% (n = 640); AID 720586;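 active = fitted curve reaches a 35% signal fall AC35 below twice the sample's top valid tested dose, actives reach about 48 µM in these data; inactive = the rest, including activity in the rising direction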;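 also: lower polarization ratio signals compound binding to DNA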
Large screens that a line does not name were inactive (follow-up assays come after a bar, where shown); ! = a repeat was not active. Most compounds without a hit are left out; they make up all but 2% or so of the library.

Cc1ccc(Cc2c(-c3ccco3)nc3c(C)cc(Br)cn23)cc1	CF NFkB inh 51, EWS-Fli inh 54 | CF NFkB conf inactive | DNA binding inactive
CCOc1ccc(C(C#N)N2CCOCC2)cc1OC (centres undefined)	none (no result: LGR2 inh, EWS-Fli inh)
Cc1ccc(CN2C(=O)c3ccccc3C2c2nnnn2-c2ccc3c(c2)OCCO3)cc1 (centres undefined)	none (no result: KKLEB tox, Shn3 3UTR inh, CF NFkB inh)
O=C(Nc1ccc(N2CCN(C(=O)c3ccccc3F)CC2)cc1)c1cncc(Br)c1	CF NFkB inh 69 (no result: EWS-Fli inh) | CF NFkB conf 76
COc1ccc(-c2cc(NC=O)c3ncc(-c4ccc(OC)c(OC)c4)n3c2)cc1OC	none
C[C@@H]1CN([C@H](C)CO)C(=O)c2cc(NS(=O)(=O)c3cccs3)ccc2O[C@H]1CN(C)Cc1ccc(Oc2ccccc2)cc1	none (no result: KKLEB tox, Shn3 3UTR inh, PAX8 inh HTS, CF NFkB inh)
CC(C)=CCC/C(C)=C/CN1C(=O)N(c2ccc(F)cc2)[C@H]2C[C@@H](c3ccccc3)[C@@H](C)[C@@H](C(=O)N3CCOCC3)C[C@H]21	PAX8 inh HTS 101, EWS-Fli inh 52 (no result: KKLEB tox, Shn3 3UTR inh, CF NFkB inh) | DNA binding inactive
COc1cccc(NC(=O)N[C@H]2CC[C@@H](CC(=O)N3CCOCC3)O[C@@H]2CO)c1	none (no result: KKLEB tox, Shn3 3UTR inh, CF NFkB inh)
O=C(c1cccc(NS(=O)(=O)c2ccc(F)c(F)c2)c1)N1CCN(C(c2ccccc2)c2ccccc2)CC1	CF NFkB inh 50 (no result: LGR2 inh) | CF NFkB conf inactive
COc1ccc(OC)c(S(=O)(=O)NCC(c2ccco2)S(=O)(=O)c2ccccc2)c1 (centres undefined)	CF NFkB inh 50 | CF NFkB conf inactive
COc1ccc(C2=Nn3c(nnc3-c3ccccn3)SC2)cc1	none (no result: PAX8 inh HTS)
C#CCN(C[C@@H]1[C@@H](OC(=O)NC2CCCC2)[C@@H](OC(=O)NC2CCCC2)Cn2c(=O)ccc(=O)n21)S(=O)(=O)c1ccc(C)cc1	Shn3 3UTR inh 94, PAX8 inh HTS 96, CF NFkB inh 64, LGR2 inh 66, EWS-Fli inh 68 | CF NFkB conf inactive
CC(=O)c1ccc(N=Nc2ccc(N(C)C)cc2)cc1	none (no result: LGR2 inh)
COc1ccc2oc(C(=O)NCCc3ccccc3)c(C)c2c1	LGR2 inh inconclusive, EWS-Fli inh 69 | DNA binding inactive
COc1ccc(NC(=S)N=Nc2c(O)[nH]c3ccccc23)cc1	EWS-Fli inh 56 | DNA binding inactive
Cc1ccc(S(=O)(=O)N(C)C[C@@H]2Oc3ccc(NC(=O)C4CC4)cc3CC(=O)N([C@@H](C)CO)C[C@@H]2C)cc1	none (no result: KKLEB tox, Shn3 3UTR inh, CF NFkB inh)
O=C(CNC(c1ccccc1)c1ccccc1)Nc1ccccc1-c1ccccc1	EWS-Fli inh 54 | DNA binding inactive
COC(=O)C1=C(C)N(Cc2cccc(C(F)(F)F)c2)C(=NCc2ccc3c(c2)OCO3)NC1c1ccccc1 (centres undefined)	none (no result: KKLEB tox, Shn3 3UTR inh, CF NFkB inh)
O=C(/C=C\Nc1ccc2c(c1)OCO2)c1cccs1	none
N/C(=C\C(=O)c1cc(Cl)ccc1O)C(Cl)(Cl)Cl	CF NFkB inh 54, EWS-Fli inh 62 | CF NFkB conf inactive | DNA binding inactive
O=C(C1CCOCC1)N1C[C@H]2[C@@H](c3ccccc31)[C@@H](CO)N2C(=O)Nc1cccc(F)c1	none (no result: KKLEB tox, Shn3 3UTR inh, CF NFkB inh)
O=C(CN1C(=O)c2ccccc2S1(=O)=O)c1ccc(F)cc1	LGR2 inh 74, EWS-Fli inh 66 | DNA binding inactive
COc1ccc(NC(=O)N(C)C[C@H]2OCCCC[C@@H](C)Oc3ccc(NC(=O)NC(C)C)cc3C(=O)N([C@@H](C)CO)C[C@H]2C)cc1	none (no result: KKLEB tox, Shn3 3UTR inh, CF NFkB inh)
O=C(c1cccc(NS(=O)(=O)c2ccccc2)c1)N1CCCC1	none (no result: EWS-Fli inh)
CCc1ccc(/C=C/C(=O)c2c(C)cc(C)[nH]c2=O)cc1	none (no result: PAX8 inh HTS, LGR2 inh, EWS-Fli inh)
CCc1cc2cc3c(cc2nc1SCC(=O)Nc1cc(C)on1)OCO3	CF NFkB inh 55 (no result: Shn3 3UTR inh, PAX8 inh HTS, LGR2 inh, EWS-Fli inh) | CF NFkB conf 43
CS(=O)(=O)N1[C@H](C#N)[C@H](c2ccc(-c3ccccc3F)cc2)[C@@H]1CO	none (no result: KKLEB tox, Shn3 3UTR inh, CF NFkB inh)
Cc1cc2cc(CCNC(=O)C(=O)c3c[nH]c4ccccc34)c(=O)[nH]c2cc1C	CF NFkB inh 59 | CF NFkB conf 52
COc1ccc(-c2csc3ncnc(NCCO)c23)cc1	CF NFkB inh 77 | CF NFkB conf 86
C[C@@H]1CN([C@@H](C)CO)C(=O)c2cc(C#CCc3ccccc3)cnc2O[C@@H]1CN(C)Cc1ccccc1	none (no result: KKLEB tox, Shn3 3UTR inh, CF NFkB inh)
Cc1noc2ncnc(Sc3ccccc3Cl)c12	CF NFkB inh 53 (no result: PAX8 inh HTS, EWS-Fli inh) | CF NFkB conf inactive
COc1cccc(/C=C2\SC(=S)N(CCCC(=O)N3CCCCC3)C2=O)c1	none
O=C(/C=C\Nc1cccc(F)c1)c1cccs1	none (no result: PAX8 inh HTS, LGR2 inh, EWS-Fli inh)
COc1ccc(S(=O)(=O)N[C@H]2CC[C@H](CC(=O)N3CCN(c4ccccc4)CC3)O[C@H]2CO)cc1	none (no result: KKLEB tox, Shn3 3UTR inh, CF NFkB inh)
C(=N\Nc1nc2ccccc2[nH]1)/c1ccccn1	Shn3 3UTR inh 89, PAX8 inh HTS 62, LGR2 inh 90, EWS-Fli inh 70 | DNA binding inactive
COc1ccc(CCN(C)C(=O)c2cccc(S(=O)(=O)N3CCN(c4ccc(F)cc4)CC3)c2)cc1OC	none
COc1ccc(-c2cnc3c(NC=O)cc(-c4ccccc4OC)cn23)cc1OC	PAX8 inh HTS 100, CF NFkB inh 65, EWS-Fli inh 58 | CF NFkB conf 91 | DNA binding inactive
CCOc1cc(/C=N\NC(=O)c2ccc(NC(=O)CC)cc2)ccc1OC(=O)c1ccccc1	Shn3 3UTR inh 95, CF NFkB inh 51 (no result: PAX8 inh HTS, LGR2 inh, EWS-Fli inh) | CF NFkB conf inactive
C[C@H](CO)N1C[C@H](C)[C@H](CN(C)S(=O)(=O)c2ccc(Oc3ccccc3)nc2)OCc2cn(nn2)CCCC1=O	none (no result: KKLEB tox, Shn3 3UTR inh, CF NFkB inh)
C[C@@H]1CN([C@@H](C)CO)C(=O)c2cc(NS(=O)(=O)c3ccc(Cl)cc3)ccc2O[C@@H](C)CCCCO[C@@H]1CN(C)S(=O)(=O)c1ccc(Cl)cc1	none (no result: KKLEB tox, Shn3 3UTR inh, CF NFkB inh)
CC(C)(C)c1ccc(Cn2c(=O)cnc3ccccc32)cc1	LGR2 inh 60, EWS-Fli inh 78 | DNA binding inactive
O=C(CCl)N(Cc1cc(=O)[nH]c2ccccc12)c1ccccc1	CF NFkB inh 69 | CF NFkB conf 74
COc1ccc(C)c2sc(N(CCN(C)C)C(=O)/C=C/c3cccs3)nc12	CF NFkB inh 56 (no result: EWS-Fli inh) | CF NFkB conf inactive
C[C@@H]1CCCCO[C@H](CN(C)C(=O)C2CCCCC2)[C@H](C)CN([C@H](C)CO)C(=O)c2cc(NC(=O)Nc3ccccc3)ccc2O1	none (no result: KKLEB tox, Shn3 3UTR inh, CF NFkB inh, LGR2 inh)
Cc1onc(-c2ccccc2)c1C(=O)N1CCCSC1=Nc1ccccc1	CF NFkB inh 56! | CF NFkB conf inactive
CC(C)(C)OC(=O)NCCCCCNC(=O)c1[nH]cnc1C(=O)N[C@@H](CCCCNC(=O)OC(C)(C)C)C(=O)OC(C)(C)C	none (no result: PAX8 inh HTS, LGR2 inh, EWS-Fli inh)
CCOC(=O)C1=CCN(S(=O)(=O)c2ccc(C)cc2)C1c1ccccc1 (centres undefined)	none

High-throughput results deposited in PubChem by several laboratories.
